Values joined by “and” are separate entries in the source; they are usually repeats but may differ in a detail not shown here. Equal values may be shown once. Records with an inconclusive call do not appear. A structure can be active in one record and inactive in another. Active and inactive are the calls of the source. How the source made its calls, unless noted: active means hit-call score of the fitted dose curve at least 0.9, where 1 is the maximum; inconclusive means response in the unintended direction; inactive means score below 0.9.

For test [1], the target named is chicken Estrogen Receptor (ERa), ESR1 (gene 396099) (UniProt P06212). As to the kind of experiment: ATG_chERa_XSP2: Attagene TRANS-FACTORIAL Multi-Species (XSP2) HepG2 Assay for chicken Estrogen Receptor (ERa) (AID 2283817).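 Further: actives raise reporter signal above DMSO so AC50 reflects ER activation.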 Put shortly:
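Exogenous chicken ERa-Gal4 chimera activity was assessed in transfected human liver HepG2 cells after 24 h of treatment. Induced reporter mRNA was quantified fluorescently by capillary electrophoresis, with DMSO as baseline.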

Test [2] has as its system frog Estrogen Receptor (ER), gene 398734. As to the kind of experiment: ATG_frER1_XSP2: Attagene TRANS-FACTORIAL Multi-Species (XSP2) HepG2 Assay for frog Estrogen Receptor (ER) (AID 2283821).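 Further: hits raise reporter mRNA above DMSO baseline so potency means agonist or activator.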 Put shortly:
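Gain-of-signal mRNA reporter assay, HepG2 human liver cells, 24 h dosing; transcripts read by fluorescent RT-PCR fragment analysis, DMSO as negative control.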

Test [3] has as its system zebrafish Estrogen Receptor (ER2b), gene 317733. As to the kind of experiment: ATG_zfER2b_XSP2: Attagene TRANS-FACTORIAL Multi-Species (XSP2) HepG2 Assay for zebrafish Estrogen Receptor (ER2b) (AID 2283823).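 Further: fitted upward as reporter gain over DMSO so potency reflects activation.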 Put shortly:
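Cells used were HepG2, transiently transfected with chimeric nuclear receptor-Gal4 reporter units. After 24 h of chemical treatment, reporter transcripts were amplified by RT-PCR, labelled and sized by capillary electrophoresis, with induction analysed relative to DMSO.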

In test [4] the test system is zebrafish Androgen Receptor (AR), gene 100005148. As to the kind of experiment: ATG_zfAR_XSP2: Attagene TRANS-FACTORIAL Multi-Species (XSP2) HepG2 Assay for zebrafish Androgen Receptor (AR) (AID 2283825).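 Further: hits raise reporter mRNA above DMSO so AC50 reflects agonist-type gain.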 Put shortly:
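After 24 h compound exposure in medium with 3 nM 6-alpha-fluorotestosterone plus 1.5 nM norgestrel, HepG2 cells carrying zebrafish AR–GAL4 reporter constructs were assessed for reporter mRNA gain by RT-PCR and capillary electrophoresis.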

Test [5] in a line: ATG_M_32_XSP2: Attagene TRANS-FACTORIAL Multi-Species (XSP2) HepG2 Assay for M19 Transcription Factor (Internal Marker) (AID 2283826). A digest of the protocol: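 Transfected HepG2 (multiplexed GAL4-UAS reporters), 24 h chemical exposure, 3 nM 6-alpha-fluorotestosterone + 1.5 nM norgestrel added. RNA → oligo(dT) RT → PCR → 6-FAM primer extension → HpaI cut → CE. Fitted upward vs DMSO.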

In test [6] the target is Estrogen receptor (Homo sapiens) (UniProt P03372). As to the kind of experiment: ATG_hERa_XSP2: Attagene TRANS-FACTORIAL Multi-Species (XSP2) HepG2 Assay for human Estrogen Receptor (ERa) (AID 2283827). Put shortly:
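Trans-activation of exogenous human ERa-Gal4 chimera read in HepG2 as reporter transcript after 24 h exposure; medium included 3 nM 6-alpha-fluorotestosterone and 1.5 nM norgestrel. Quantified by RT-PCR with capillary electrophoresis, positive-direction fitting against DMSO.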

Test [7] relates to frog Estrogen Receptor (ER2), gene 100174814. As to the kind of experiment: ATG_frER2_XSP2: Attagene TRANS-FACTORIAL Multi-Species (XSP2) HepG2 Assay for frog Estrogen Receptor (ER2) (AID 2283828). Put shortly:
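Induction of reporter mRNA, baseline set by DMSO, is the endpoint. The panel was run in transfected HepG2 cells over 24 h, with 3 nM 6-alpha-fluorotestosterone and 1.5 nM norgestrel present to stimulate androgen receptor.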

The target of test [8] is Peroxisome proliferator-activated receptor gamma (Homo sapiens) (UniProt P37231). As to the kind of experiment: ATG_hPPARg_XSP2: Attagene TRANS-FACTORIAL Multi-Species (XSP2) HepG2 Assay for human Peroxisome Proliferator-activated Receptor gamma (PPARg) (AID 2283829).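 Further: actives raise reporter mRNA above DMSO so AC50 reflects PPARg activation.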 A digest of the protocol: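 After transfecting HepG2 with GAL4-UAS reporter constructs, cells are dosed for 24 h; total RNA is reverse-transcribed, PCR-amplified, FAM-labeled, HpaI-digested and resolved by capillary electrophoresis. Activity is measured as mRNA induction relative to DMSO.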

The target in test [9] is mouse Peroxisome Proliferator-activated Receptor gamma (PPARg), Pparg (gene 19016) (UniProt P37238). As to the kind of experiment: ATG_mPPARg_XSP2: Attagene TRANS-FACTORIAL Multi-Species (XSP2) HepG2 Assay for mouse Peroxisome Proliferator-activated Receptor gamma (PPARg) (AID 2283830).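 Further: hits are gains in reporter mRNA above DMSO so AC50 marks activation.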 A digest of the protocol: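 Multiplexed TRANS reporter readout: after 24 h chemical exposure of transfected HepG2 cells (with 3 nM 6-alpha-fluorotestosterone, 1.5 nM norgestrel present), RNA reverse-transcribed, amplified, 6-FAM-labelled and resolved by capillary electrophoresis; mouse PPARg-Gal4 induction scored against DMSO.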

Test [10] addresses zebrafish Thyroid Hormone Receptor alpha (TRa), thraa (gene 30670) (UniProt Q98867). As to the kind of experiment: ATG_zfTRa_XSP2: Attagene TRANS-FACTORIAL Multi-Species (XSP1) HepG2 Assay for zebrafish Thyroid Hormone Receptor alpha (TRa) (AID 2283832).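 Further: actives raise zebrafish TRa-Gal4 reporter transcript above DMSO baseline.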 A digest of the protocol:
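Chimeric zebrafish TRa-Gal4 activity read in transfected human HepG2 as GAL4-UAS reporter transcripts, 24 h post-dose, via RT-PCR with labeled primer extension and capillary electrophoresis. Medium also carries 3 nM 6-alpha-fluorotestosterone and 1.5 nM norgestrel; DMSO baseline.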

Test [11] relates to zebrafish Peroxisome Proliferator-activated Receptor gamma (PPARg), gene 557037. As to the kind of experiment: ATG_zfPPARg_XSP2: Attagene TRANS-FACTORIAL Multi-Species (XSP2) HepG2 Assay for zebrafish Peroxisome Proliferator-activated Receptor gamma (PPARg) (AID 2283833).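 Further: actives increase reporter signal over DMSO so AC50 reflects activation.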 A digest of the protocol: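 Multi-species TRANS format in HepG2, 24 h dosing; medium also contained 3 nM 6-alpha-fluorotestosterone and 1.5 nM norgestrel to stimulate androgen receptor. Zebrafish PPARg-GAL4 induced reporter mRNA was measured by RT-PCR/capillary electrophoresis.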

Test [12] relates to turtle Thyroid Hormone Receptor, alpha (TRa), gene 101949057. As to the kind of experiment: ATG_trTRa_XSP2: Attagene TRANS-FACTORIAL Multi-Species (XSP1) HepG2 Assay for turtle Thyroid Hormone Receptor, alpha (TRa) (AID 2283834).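 Further: hits raise reporter mRNA over the DMSO baseline so AC50 marks activators.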 A digest of the protocol: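 Transfection of HepG2 with multiple reporter transcription units, then chemical dosing for 24 h. Total RNA was reverse-transcribed, reporter sequences PCR-amplified and FAM-labelled, then sized by capillary electrophoresis. DMSO served as baseline.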

The nature of test [13]: ATG_M_61_XSP2: Attagene TRANS-FACTORIAL Multi-Species (XSP2) HepG2 Assay for M61 Transcription Factor (Internal Marker) (AID 2283835; active means hit-call score of the fitted dose curve at least 0.9, where 1 is the maximum; inactive means score below 0.9;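 further: active means a rise in signal above the DMSO baseline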). A digest of the protocol:
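Signal was mRNA induction detected as fluorescence after RT-PCR and capillary electrophoresis, analysed in the gain direction with DMSO as baseline. HepG2 cells transiently carrying reporter constructs received chemicals for 24 h.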

The subject of test [14] is turtle Androgen Receptor (AR), gene 101947425. As to the kind of experiment: ATG_trAR_XSP2: Attagene TRANS-FACTORIAL Multi-Species (XSP2) HepG2 Assay for turtle Androgen Receptor (AR) (AID 2283815).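 On AC50: reporter mRNA from a Gal4 chimera of turtle AR measured by RT-PCR; potency for gain of reporter signal meaning activation above DMSO baseline.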 Put shortly:
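Reporter transcripts were quantified via RT-PCR and capillary electrophoresis and fitted upward against DMSO. Transiently transfected human HepG2 cells carrying NR-Gal4 chimeras were exposed 24 h, with 3 nM 6-alpha-fluorotestosterone plus 1.5 nM norgestrel added.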

Test [15] addresses zebrafish Estrogen Receptor (ER1), esr1 (gene 259252) (UniProt P57717). As to the kind of experiment: ATG_zfER1_XSP2: Attagene TRANS-FACTORIAL Multi-Species (XSP2) HepG2 Assay for zebrafish Estrogen Receptor (ER1) (AID 2283816). Put shortly: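 After 24 h compound exposure, RNA from transfected HepG2 cells was reverse-transcribed and reporter transcripts resolved by capillary electrophoresis. The TRANS format reads exogenous zebrafish ER1-Gal4 chimera activity on GAL4-UAS elements; gain of signal against DMSO.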

The subject of test [16] is zebrafish Estrogen Receptor (ER2a), gene 317734. As to the kind of experiment: ATG_zfER2a_XSP2: Attagene TRANS-FACTORIAL Multi-Species (XSP2) HepG2 Assay for zebrafish Estrogen Receptor (ER2a) (AID 2283818).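 Further: hits raise reporter mRNA so AC50 reflects activation of zebrafish ER2a.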 Put shortly:
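Multiplexed trans-reporter readout: RT-PCR then capillary electrophoresis of reporter transcripts after 24 h compound treatment. Human HepG2 carries transfected zebrafish ER2a-Gal4 chimera; 3 nM 6-alpha-fluorotestosterone plus 1.5 nM norgestrel present. Induction scored against DMSO.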

Test [17] relates to chicken Androgen Receptor (AR), gene 422165. As to the kind of experiment: ATG_chAR_XSP2: Attagene TRANS-FACTORIAL Multi-Species (XSP2) HepG2 Assay for chicken Androgen Receptor (AR) (AID 2283819).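 Further: hits raise reporter mRNA above DMSO so potency is for activation.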 Put shortly:
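Readout is reporter mRNA induction via RT-PCR/capillary electrophoresis after 24 h chemical exposure, positive direction relative to DMSO. Transiently transfected HepG2 express chimeric chicken AR–GAL4; AR stimulated by 3 nM 6-alpha-fluorotestosterone and 1.5 nM norgestrel.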

The nature of test [18]: ATG_M_19_XSP2: Attagene TRANS-FACTORIAL Multi-Species (XSP2) HepG2 Assay for M32 Transcription Factor (Internal Marker) (AID 2283822). Put shortly: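 Internal background marker in a multi-species nuclear receptor TRANS panel: transfected HepG2 cells exposed 24 h, with 3 nM 6-alpha-fluorotestosterone and 1.5 nM norgestrel present. Readout is RT-PCR of reporter transcripts resolved by capillary electrophoresis, gain-of-signal versus DMSO.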

For test [19], the system named is frog Androgen Receptor (AR), gene 399456. As to the kind of experiment: ATG_frAR_XSP2: Attagene TRANS-FACTORIAL Multi-Species (XSP2) HepG2 Assay for frog Androgen Receptor (AR) (AID 2283824).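 Further: reporter mRNA from GAL4-UAS units driven by Xenopus AR-Gal4 chimera; actives raise reporter signal above DMSO so AC50 reflects agonist-like induction.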 Put shortly:
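Reporter transcript induction, read by RT-PCR with fluorescent capillary electrophoresis, in human liver HepG2 cells carrying an exogenous Xenopus AR-Gal4 fusion and GAL4-driven reporters; chemical exposure 24 hours, activity scored upward against DMSO controls.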

Test [20] deals with Nuclear receptor subfamily 1 group I member 2 (Mus musculus) (UniProt O54915). As to the kind of experiment: ATG_mPXR_XSP2: Attagene TRANS-FACTORIAL Multi-Species (XSP1) HepG2 Assay for mouse Pregnane X Receptor (PXR) (AID 2283831). Put shortly: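 Reporter transcripts were quantified by RT-PCR, FAM primer extension, HpaI digestion and capillary electrophoresis after 24 h of chemical exposure in transiently transfected HepG2 cells carrying chimeric receptor-GAL4 constructs; DMSO served as baseline.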
Nuclear receptor subfamily 1 group I member 2 (Mus musculus), sequence (O54915 whole entry, looked up, the tested form may be a part): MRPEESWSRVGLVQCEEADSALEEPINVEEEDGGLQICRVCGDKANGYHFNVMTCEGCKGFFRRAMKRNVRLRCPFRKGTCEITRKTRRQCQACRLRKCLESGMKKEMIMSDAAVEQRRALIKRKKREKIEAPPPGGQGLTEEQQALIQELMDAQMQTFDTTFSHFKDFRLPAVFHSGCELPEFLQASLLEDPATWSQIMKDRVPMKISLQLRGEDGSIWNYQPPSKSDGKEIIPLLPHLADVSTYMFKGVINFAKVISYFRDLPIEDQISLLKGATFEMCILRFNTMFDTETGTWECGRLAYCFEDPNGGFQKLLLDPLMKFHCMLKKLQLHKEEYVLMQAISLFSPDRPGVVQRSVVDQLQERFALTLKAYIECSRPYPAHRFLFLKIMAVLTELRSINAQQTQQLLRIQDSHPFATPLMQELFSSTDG

zebrafish Thyroid Hormone Receptor alpha (TRa), thraa (gene 30670), sequence (Q98867 whole entry, looked up, the tested form may be a part): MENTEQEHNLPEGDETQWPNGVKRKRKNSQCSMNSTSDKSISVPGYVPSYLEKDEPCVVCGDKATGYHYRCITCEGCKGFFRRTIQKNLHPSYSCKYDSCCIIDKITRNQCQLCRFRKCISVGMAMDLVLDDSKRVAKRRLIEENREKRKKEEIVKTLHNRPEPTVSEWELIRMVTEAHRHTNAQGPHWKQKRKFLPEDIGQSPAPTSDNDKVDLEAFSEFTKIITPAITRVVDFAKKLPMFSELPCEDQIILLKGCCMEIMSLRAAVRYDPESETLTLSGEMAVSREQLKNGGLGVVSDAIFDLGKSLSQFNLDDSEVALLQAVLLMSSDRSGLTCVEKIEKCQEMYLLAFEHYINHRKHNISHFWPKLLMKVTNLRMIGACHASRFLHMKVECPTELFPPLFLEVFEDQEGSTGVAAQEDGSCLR
chicken Estrogen Receptor (ERa), ESR1 (gene 396099), sequence (P06212 whole entry, looked up, the tested form may be a part): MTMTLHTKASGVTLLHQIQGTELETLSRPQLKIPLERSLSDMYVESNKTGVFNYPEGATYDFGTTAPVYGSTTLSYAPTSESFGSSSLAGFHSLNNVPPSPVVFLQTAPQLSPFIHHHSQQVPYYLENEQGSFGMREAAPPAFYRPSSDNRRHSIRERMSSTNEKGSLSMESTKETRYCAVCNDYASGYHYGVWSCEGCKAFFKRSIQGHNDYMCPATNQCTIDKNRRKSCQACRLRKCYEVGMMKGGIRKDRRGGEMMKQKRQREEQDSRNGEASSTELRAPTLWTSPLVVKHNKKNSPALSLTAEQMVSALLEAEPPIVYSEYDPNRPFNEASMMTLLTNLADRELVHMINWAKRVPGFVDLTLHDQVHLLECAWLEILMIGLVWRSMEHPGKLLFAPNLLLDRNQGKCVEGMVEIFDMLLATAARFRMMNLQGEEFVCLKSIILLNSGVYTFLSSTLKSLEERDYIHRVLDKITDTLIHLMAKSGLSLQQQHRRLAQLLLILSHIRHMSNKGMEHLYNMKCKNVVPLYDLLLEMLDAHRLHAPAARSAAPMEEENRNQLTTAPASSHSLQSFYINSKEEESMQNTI
Peroxisome proliferator-activated receptor gamma (Homo sapiens), sequence (P37231 whole entry, looked up, the tested form may be a part): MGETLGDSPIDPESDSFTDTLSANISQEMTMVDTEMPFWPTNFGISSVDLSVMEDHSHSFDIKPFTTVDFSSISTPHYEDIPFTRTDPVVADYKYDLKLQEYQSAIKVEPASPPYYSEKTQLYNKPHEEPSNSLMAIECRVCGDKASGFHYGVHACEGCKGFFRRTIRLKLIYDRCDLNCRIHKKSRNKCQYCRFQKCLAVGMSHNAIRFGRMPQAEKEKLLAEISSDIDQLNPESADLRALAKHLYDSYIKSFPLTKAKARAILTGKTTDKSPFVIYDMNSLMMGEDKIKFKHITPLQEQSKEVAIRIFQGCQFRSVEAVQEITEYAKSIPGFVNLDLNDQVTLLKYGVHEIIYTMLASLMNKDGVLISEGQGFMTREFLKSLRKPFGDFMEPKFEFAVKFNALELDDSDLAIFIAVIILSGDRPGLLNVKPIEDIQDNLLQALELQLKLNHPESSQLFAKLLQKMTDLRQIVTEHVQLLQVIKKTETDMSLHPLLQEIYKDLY
zebrafish Estrogen Receptor (ER1), esr1 (gene 259252), sequence (P57717 whole entry, looked up, the tested form may be a part): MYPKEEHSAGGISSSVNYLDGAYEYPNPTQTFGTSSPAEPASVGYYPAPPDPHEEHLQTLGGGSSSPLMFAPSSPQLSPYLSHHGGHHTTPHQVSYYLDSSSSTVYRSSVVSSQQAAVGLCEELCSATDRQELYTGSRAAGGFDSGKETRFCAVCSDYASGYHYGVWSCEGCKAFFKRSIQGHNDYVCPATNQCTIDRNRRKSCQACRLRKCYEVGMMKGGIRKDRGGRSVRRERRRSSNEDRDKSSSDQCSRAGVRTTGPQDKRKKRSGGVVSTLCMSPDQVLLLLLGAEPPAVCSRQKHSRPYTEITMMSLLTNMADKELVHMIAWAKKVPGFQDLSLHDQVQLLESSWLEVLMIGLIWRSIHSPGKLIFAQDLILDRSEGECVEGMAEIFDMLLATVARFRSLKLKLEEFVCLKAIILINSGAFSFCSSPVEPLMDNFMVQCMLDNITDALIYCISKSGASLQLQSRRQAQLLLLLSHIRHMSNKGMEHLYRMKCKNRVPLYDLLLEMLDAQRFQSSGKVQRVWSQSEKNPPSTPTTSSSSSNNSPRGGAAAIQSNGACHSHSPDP
mouse Peroxisome Proliferator-activated Receptor gamma (PPARg), Pparg (gene 19016), sequence (P37238 whole entry, looked up, the tested form may be a part): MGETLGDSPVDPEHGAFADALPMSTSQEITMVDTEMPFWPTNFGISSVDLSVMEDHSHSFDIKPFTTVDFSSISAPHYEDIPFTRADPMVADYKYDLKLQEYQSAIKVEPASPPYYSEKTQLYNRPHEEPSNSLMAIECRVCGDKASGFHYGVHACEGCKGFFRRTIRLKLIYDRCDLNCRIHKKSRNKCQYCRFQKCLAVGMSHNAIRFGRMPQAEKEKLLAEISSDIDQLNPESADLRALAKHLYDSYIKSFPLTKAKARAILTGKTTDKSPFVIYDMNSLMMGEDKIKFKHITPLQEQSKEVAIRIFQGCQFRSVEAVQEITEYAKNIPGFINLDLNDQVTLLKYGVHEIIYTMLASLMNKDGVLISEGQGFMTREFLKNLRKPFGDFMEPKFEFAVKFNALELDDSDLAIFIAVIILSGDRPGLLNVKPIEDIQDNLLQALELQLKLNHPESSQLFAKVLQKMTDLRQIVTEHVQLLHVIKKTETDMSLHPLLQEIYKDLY
Estrogen receptor (Homo sapiens), sequence (P03372 whole entry, looked up, the tested form may be a part): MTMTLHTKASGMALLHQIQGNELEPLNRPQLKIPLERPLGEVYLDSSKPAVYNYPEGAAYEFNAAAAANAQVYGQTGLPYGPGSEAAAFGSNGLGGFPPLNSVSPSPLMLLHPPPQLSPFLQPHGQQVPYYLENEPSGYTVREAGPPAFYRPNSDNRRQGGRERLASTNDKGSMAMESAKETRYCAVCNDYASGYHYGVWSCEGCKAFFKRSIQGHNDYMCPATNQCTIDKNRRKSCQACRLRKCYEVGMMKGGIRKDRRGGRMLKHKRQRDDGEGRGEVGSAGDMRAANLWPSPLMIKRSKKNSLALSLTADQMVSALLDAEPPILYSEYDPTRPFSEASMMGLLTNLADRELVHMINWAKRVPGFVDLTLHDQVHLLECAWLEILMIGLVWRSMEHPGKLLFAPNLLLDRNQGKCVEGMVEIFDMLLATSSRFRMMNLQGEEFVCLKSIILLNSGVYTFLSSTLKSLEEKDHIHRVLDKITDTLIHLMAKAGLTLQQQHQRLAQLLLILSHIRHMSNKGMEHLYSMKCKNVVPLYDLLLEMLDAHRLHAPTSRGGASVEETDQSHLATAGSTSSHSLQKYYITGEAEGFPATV

In the case of `[Cl][Sn]([c]1ccccc1)([c]1ccccc1)[c]1ccccc1`, the compound was classed as inactive in test [1], in [3], in test [4], in test [5], in [6] and in [7]. For the same compound, the result in test [11], in test [12] and in test [13] was inactive. For the same compound, the AC50 in [2] is 0.925 µM (active); in [8], 41 nM (active); in test [9], 184 nM (active); in test [10], 0.925 µM (active).

`Oc1cc(Cl)c(Cl)cc1Cl`: the AC50 is 7.74 µM (active) and 2.23 µM (active) in test [14]; 29.9 µM (active) in [1]; 21.9 µM (active) in [16]; 6.4 µM (active) and 3.09 µM (active) in [17]; 18.8 µM (active) in test [2]; 68.6 µM (active) and 22.9 µM (active) in test [3]. Moreover, the AC50 in test [19] was 5.4 µM (active) and 2.63 µM (active); in test [7], 24.5 µM (active) and 19.2 µM (active); in [8], 60.1 µM (active) and 44.2 µM (active); in test [9], 65 µM (active) and 35 µM (active); in test [12], 21.7 µM (active). Also, the outcome in test [15], in test [1], in test [16], in test [2], in test [18] and in [20] was inactive. Moreover, the outcome in [10], in test [11] and in test [12] was inactive.

Regarding `COCCl`, the call in test [14], in test [15], in test [1], in [16], in [17] and in [2] was inactive. For the same compound, the compound was classed as inactive in test [18], in [3], in test [4], in [7], in [8] and in test [9]. Besides, the compound was called inactive in test [20], in test [11] and in [12]. Further, the AC50 in [16] was 34.8 µM (active); in [2], 19.8 µM (active); in test [3] it was 65.6 µM (active); in [7] it was 61.9 µM (active); in test [20], 7.08 µM (active).

As usually defined, the AC50 is the concentration at which the activity in the assay is half-maximal.

The values above are taken from PubChem BioAssay (EPA / NIEHS).
